Results as given in PubChem BioAssay (NCI).
Compounds without any hit were thinned out: in the full panel of roughly 79,000, 15% have a hit. A number with no mark means an inactive call. Activity calls are given as the source filed them. Rule as the data show it: active = growth inhibition above about 70%; inactive = the rest.

Assays:
[1] = NCI Yeast Anticancer Drug Screen. Data for the rad50 strain (AID 155);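 also: 0% = growth of vehicle-only cultures of the same strain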; conditions: S. cerevisiae rad50 strain growth inhibition, active compounds read high
In short: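 Cells are treated with compound, grown, and their growth is then scored against vehicle-only cultures of the same repair-deficient yeast strain.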

[2] = NCI Yeast Anticancer Drug Screen. Data for the mec2-1 strain (AID 157); conditions: S. cerevisiae mec2-1 strain, active compounds read high
In short: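 Yeast mec2-1 mutant treated with compound. Readout: growth inhibition vs vehicle controls.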

[3] = NCI Yeast Anticancer Drug Screen. Data for the sgs1 mgt1 strain (AID 161);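 also: 0% = growth of cultures given vehicle only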; conditions: S. cerevisiae sgs1 mgt1 strain, active compounds read high
In short: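 Read-out: growth inhibition vs vehicle controls. Cells: mutant yeast strain deficient in DNA damage repair.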

[4] = NCI Yeast Anticancer Drug Screen. Data for the cln2 rad14 strain (AID 165);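 also: 0% = growth equal to vehicle treated cultures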; conditions: S. cerevisiae cln2 rad14 strain, active compounds read high
In short: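 cln2 rad14 yeast strain; compound exposure; growth inhibition read vs vehicle controls.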

[5] = NCI Yeast Anticancer Drug Screen. Data for the bub3 strain (AID 167); conditions: S. cerevisiae bub3 mutant strain, active compounds read high
In short: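 Part of a panel of yeast mutants defective in DNA damage repair or cell cycle regulation. Each strain is grown with compound, and inhibition is calculated relative to solvent-treated cultures.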

[6] = NCI Yeast Anticancer Drug Screen. Data for the mlh1 rad18 strain (AID 175); conditions: S. cerevisiae mlh1 rad18 strain growth inhibition, active compounds read high
In short: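 Yeast w/ defined DNA-repair lesions; compound exposure; growth vs vehicle controls → % inhibition.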

[7] = at 5.0 µM (retest, dose inferred, filed as 0.5)
[8] = at 50.0 µM (retest, dose inferred, filed as 5.0)

| Compound | growth inhibition [1, 7] | growth inhibition [1, 8] | growth inhibition ([1]; at 50.0 µM) | growth inhibition [2, 7] | growth inhibition [2, 8] | growth inhibition ([2]; at 50.0 µM) | growth inhibition [3, 7] | growth inhibition [3, 8] | growth inhibition ([3]; at 50.0 µM) | growth inhibition [4, 7] | growth inhibition [4, 8] | growth inhibition ([4]; at 50.0 µM) | growth inhibition [5, 7] | growth inhibition [5, 8] | growth inhibition ([5]; at 50.0 µM) | growth inhibition [6, 7] | growth inhibition [6, 8] | growth inhibition ([6]; at 50.0 µM) |
| --- | --- | --- | --- | --- | --- | --- | --- | --- | --- | --- | --- | --- | --- | --- | --- | --- | --- | --- |
| CCOC(=O)C(c1ccsc1)P(=O)(OCC)OCC (stereo not given) | 11% | 60% | 69.2% | -21% | 74% (active) | 66.7% | 12% | 53% | 60.6% | 19% | 68% | 57% | 8% | 87% (active) | 67.3% | 4% | 84% (active) | 60.9% |
| NC[CH2][Sn]([c]1ccccc1)([CH]1CCCCC1)[CH]1CCCCC1 | 99% (active) | 98% (active) | 99% (active) | 100% (active) | 99% (active) | 98.7% (active) | 100% (active) | 99% (active) | 93.3% (active) | 98% (active) | 98% (active) | 97.5% (active) | 98% (active) | 98% (active) | 98.5% (active) | 100% (active) | 98% (active) | 98.9% (active) |
| c1ccc([As+](c2ccccc2)(c2ccccc2)c2cccc3ccccc23)cc1 | 88% (active) | 99% (active) | 99% (active) | 90% (active) | 99% (active) | 99.1% (active) | 93% (active) | 100% (active) | 98.7% (active) | 86% (active) | 99% (active) | 99% (active) | 90% (active) | 99% (active) | 98.8% (active) | 88% (active) | 99% (active) | 98.8% (active) |
| CN(C)c1ncnc2c1ncn2C1OC(CO)C2NP(=O)(N(CCCl)CCCl)OC21 (stereo not given) | 1% | 80% (active) | 87.9% (active) | -3% | 24% | -1.35% | -3% | 63% | 71.2% (active) | 8% | 5% | 13.6% | 0% | 48% | 12.6% | -17% | 23% | 28.4% |
| O=C1C(C(Nc2ccccc2)c2ccccc2)=C([O-])c2ccccc21.O=C1C(C(Nc2ccccc2)c2ccccc2)=C([O-])c2ccccc21.[Ni+2] (stereo not given) | 57% | 81% (active) | 63.3% | 33% | 55% | 71% (active) | 49% | 80% (active) | 36.6% | 46% | 46% | 55.8% | 51% | 84% (active) | 73.8% (active) | 39% | 81% (active) | 63.1% |
| S=C1NCCN1 | 1% | 65% | 12.2% | -4% | 15% | 14.7% | 0% | 35% | -17.6% | 5% | 14% | 38.5% | -1% | 21% | -2.65% | 2% | 51% | 4.95% |
| COc1ccc([As]=[As]c2ccc(OC)c(I)c2)cc1I (stereo not given) | 98% (active) | 99% (active) | 99.7% (active) | 100% (active) | 100% (active) | 99.8% (active) | 99% (active) | 100% (active) | 99.8% (active) | 98% (active) | 98% (active) | 99.8% (active) | 99% (active) | 99% (active) | 99.6% (active) | 99% (active) | 99% (active) | 99.7% (active) |
| O=S(=O)(CCBr)CCBr | 51% | 68% | 88.3% (active) | 43% | 56% | 84.2% (active) | 66% | 89% (active) | 88.4% (active) | 92% (active) | 93% (active) | 41.9% | 80% (active) | 94% (active) | 83.2% (active) | 33% | 57% | 85.2% (active) |
| CC(=O)OC1=CC2=CC[C@H]3[C@@H]4CCC(=O)[C@@]4(C)CC(=O)[C@]3(S)[C@@]2(C)CC1 | 14% | 18% | 77.5% (active) | 3% | 8% | 25.5% | 8% | -20% | -4.4% | -16% | -70% | -15.7% | -8% | -3% | 60.6% | -13% | 11% | 54.1% |
| C/C=C(\C)C(=O)OC1CC(C)(C)CC2C3=CCC4C5(C)CCC(=O)C(C)(C)C5CCC4(C)C3(C)CCC12C(=O)O (stereo not given) (tested in a mixture with another compound) | 1% | 78% (active) | 86% (active) | -9% | 70% (active) | 84.7% (active) | 5% | 77% (active) | 89.2% (active) | 38% | 88% (active) | 87.9% (active) | 1% | 82% (active) | 86% (active) | 26% | 82% (active) | 84.3% (active) |
